Source: PubChem BioAssay AID504386 (National Center for Advancing Translational Sciences (NCATS), 2011)
Records with an inconclusive call do not appear. The source made the active and inactive calls. Calls come from the whole dose curve; as a rule, active = well fitted curve in the direction sought with a large enough effect; inconclusive = small, poorly fitted or top-dose-only effect, or another doubt; inactive = no such curve, though single readings can be large or run the other way.

Biological target: Runt-related transcription factor 1 (Homo sapiens) + Core-binding factor subunit beta (Homo sapiens) (UniProt Q01196+Q13951)
Experiment: qHTS Assay for Compounds Blocking the Interaction Between CBF-beta and RUNX1 for the Treatment of Acute Myeloid Leukemia: SAR for Probe
Conditions: AlphaScreen CBFb-His/RUNX1-biotin binding, biochemical
Description: NIH Chemical Genomics Center [NCGC] NIH Molecular Libraries Probe Production centers Network [MLPCN] MLPCN Grant: X01MH083259-01 Assay Submitter (PI): Paul Liu NCGC Assay Overview: Core Binding Factor (CBF) abnormalities are associated with 20-25% of all acute myeloid leukemias (AML), of which 5-10% are further sub classified as acute myelomonocytic leukemia with eosinophilia, also known as M4Eo in the FAB classification scheme. This subtype of leukemia is usually associated with chromosome 16 inversion (p13:q22). Chromosome 16 inversion results in formation of the fusion oncogene CBFB-MYH11, which encodes the fusion protein CBF-beta-SMMHC. […] It has been hypothesized that the interference of CBF-beta and RUNX1 binding could have therapeutic implications for patients with CBF mediated leukemias. […]
NCGC Assay Protocol Summary: Step, Parameter, Description (1) Reagent, 3 uL CBFb-His/RUNX1-biotin mix incubated together for 20 minutes at room temperature (30 nM each) (2) Compound or control, 23 nL compound stock solution (3) Incubation, 15 minutes at Room temperature (4) Reagent, 1 uL 50 ng each of beads (Nickel beads and streptavidin beads) (5) Incubation, 90 minutes at Room temperature (6) Detection, […], Envision reader in AlphaScreenTM mode Keywords: MLSMR, MLPCN, NIH Roadmap, qHTS, NCGC, Core binding factor, CBF, CBF-beta, Acute myeloid leukemia

Runt-related transcription factor 1 (Homo sapiens) + Core-binding factor subunit beta (Homo sapiens), sequence (Q01196 whole entry, looked up): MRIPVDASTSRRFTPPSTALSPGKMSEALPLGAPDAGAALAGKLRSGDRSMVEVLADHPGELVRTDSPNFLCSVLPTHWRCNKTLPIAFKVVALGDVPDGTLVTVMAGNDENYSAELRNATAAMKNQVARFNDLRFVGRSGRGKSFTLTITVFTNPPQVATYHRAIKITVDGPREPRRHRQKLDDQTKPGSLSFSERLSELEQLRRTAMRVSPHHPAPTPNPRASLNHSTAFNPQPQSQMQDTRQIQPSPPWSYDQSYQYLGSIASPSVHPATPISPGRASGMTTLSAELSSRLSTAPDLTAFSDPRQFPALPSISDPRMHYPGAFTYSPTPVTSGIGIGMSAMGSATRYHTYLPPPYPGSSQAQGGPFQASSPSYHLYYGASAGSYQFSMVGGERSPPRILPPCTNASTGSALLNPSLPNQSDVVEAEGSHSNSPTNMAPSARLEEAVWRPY
Runt-related transcription factor 1 (Homo sapiens) + Core-binding factor subunit beta (Homo sapiens), sequence (Q13951 whole entry, looked up): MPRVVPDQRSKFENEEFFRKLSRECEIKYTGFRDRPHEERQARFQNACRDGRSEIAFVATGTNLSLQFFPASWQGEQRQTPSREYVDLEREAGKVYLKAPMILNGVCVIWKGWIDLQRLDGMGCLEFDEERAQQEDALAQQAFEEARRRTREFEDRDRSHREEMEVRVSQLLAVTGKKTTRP

Row | Compound | Potency
1 | CN1C(=O)CN=C(c2ccc[nH]2)c2cc(Cl)ccc21 (tested in a mixture with another compound) | 109 µM (active)
2 | CCN(CC)CCN1C(=O)CN=C(c2ccccn2)c2cc(Cl)ccc21 | 21.7 µM (active)
